{
  "source": "PubChem BioAssay (Tox21)",
  "note": "A number with no mark means an inactive call. The call rests on the fitted dose curve; in most records, active means well fitted activation curve with a large enough effect in the repeat runs; inconclusive means weak or mixed curves; inactive means flat fitted curve, though single readings scatter. Records with an inconclusive call do not appear. On the % scale 0 is the no-effect control and ±100 the full control effect.",
  "data": [
    {"experiment": "A CellTox Green Cytotoxicity Assay to monitor cytotoxicity in HepG2 cells - 0 hour (AID 1224882); further: nearly all actives have a fitted effect of over 35% in size", "conditions": "CellTox Green fluorescence; series mostly up to 76.8 µM; cytotoxicity: at the top concentration", "summary_of_the_method": "(§1)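 Cytotoxicity was tracked as dead-cell DNA fluorescence in HepG2 cells treated with test compounds at 37 C; each time-point value comes from one kinetic series spanning 0, 8, 16, 24, 32 and 40 h.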", "values": [
      {"smiles": "O=C(O)CCCCCCCCCC(=O)O", "cytotoxicity": "-4.79%"},
      {"smiles": "Cc1ccccc1C#N", "cytotoxicity": "0.314%"},
      {"smiles": "CC(=O)SCC(CC(=O)c1ccc(C)cc1)C(=O)O", "note": "(stereo unspecified)", "cytotoxicity": "-0.457% [at 35.3 µM]"},
      {"smiles": "NCC1CCC(C(=O)Oc2ccc(CCC(=O)O)cc2)CC1", "note": "(stereo unspecified)", "cytotoxicity": "-9.57% [at 35.3 µM]"},
      {"smiles": "CCN1CCN(C(=O)N[C@@H](C(=O)N[C@@H]2C(=O)N3[C@@H]2SC(C)(C)[C@H]3C(=O)O)c2ccccc2)C(=O)C1=O", "cytotoxicity": "-14% [at 35.3 µM]"},
      {"smiles": "COc1cc(S(N)(=O)=O)cc(C(=O)O)c1OC", "cytotoxicity": "0.891% [at 35.3 µM]"},
      {"smiles": "C/C(=N\\O)c1ccc(OCC(=O)N2CCCCC2)cc1", "cytotoxicity": "2.43% [at 35.3 µM]"},
      {"smiles": "CC(C)(C)C(=O)CC(=O)C(C)(C)C", "cytotoxicity": "-17.8%"},
      {"smiles": "CC(=O)Oc1ccc(C(C)=O)cc1", "cytotoxicity": "7.69%"},
      {"smiles": "NC[C@H]1O[C@H](O[C@H]2[C@H](O)[C@@H](O[C@H]3O[C@H](CO)[C@@H](O)[C@H](N)[C@H]3O)[C@H](N)C[C@@H]2N)[C@H](N)[C@@H](O)[C@@H]1O", "cytotoxicity": "1.75% [at 15.8 µM]"},
      {"smiles": "CCCc1ncc(C(=O)O)s1", "cytotoxicity": "8.44% [at 35.3 µM]"},
      {"smiles": "CCCCC(CC)CCC(CC(C)C)OS(=O)(=O)O", "note": "(stereo unspecified)", "cytotoxicity": "-8.15%"},
      {"smiles": "O=C[C@@H](O)[C@H](O)[C@H](O)CO", "cytotoxicity": "-1.97%"},
      {"smiles": "COC(C)(C)CC(C)=O", "cytotoxicity": "3.2%"},
      {"smiles": "CC(C)(O)CCCC1=CCC(C=O)CC1", "note": "(stereo unspecified)", "cytotoxicity": "0.089%"},
      {"smiles": "O=S(=O)(O)c1ccc(Cl)cc1", "cytotoxicity": "-2.42%"},
      {"smiles": "CC(C)(C)OC=O", "cytotoxicity": "1.97%"},
      {"smiles": "BrCCOc1ccccc1", "cytotoxicity": "-8.87%"},
      {"smiles": "CN(C)CCc1c[nH]c2ccc(C[C@H]3COC(=O)N3)cc12", "cytotoxicity": "2.28% [at 35.3 µM]"},
      {"smiles": "CCCCCCCCCCCCCCCC(=O)OC", "cytotoxicity": "-12.7% [at 15.8 µM]"},
      {"smiles": "CC(C)CC(O)Cc1ccccc1", "note": "(stereo unspecified)", "cytotoxicity": "-0.817%"},
      {"smiles": "CCCCCCC(O)CO", "note": "(stereo unspecified)", "cytotoxicity": "0.847%"},
      {"smiles": "CN1C(CCl)Nc2cc(Cl)c(S(N)(=O)=O)cc2S1(=O)=O", "note": "(stereo unspecified)", "cytotoxicity": "-0.0719% [at 35.3 µM]"},
      {"smiles": "CCCCNCC", "cytotoxicity": "-3.57%"},
      {"smiles": "CO/N=C(\\C(=O)O)c1csc(NC(=O)CCl)n1", "cytotoxicity": "1.7% [at 35.3 µM]"},
      {"smiles": "O=C(CCBr)N1CCN(C(=O)CCBr)CC1", "cytotoxicity": "1.56% [at 35.3 µM]"},
      {"smiles": "C[C@H]1COc2c(C3(N)CC3)c(F)cc3c(=O)c(C(=O)O)cn1c23", "cytotoxicity": "-0.572% [at 35.3 µM]"},
      {"smiles": "O=C(O)Cc1c(Cl)ccc(Cl)c1Cl", "cytotoxicity": "10.2%"},
      {"smiles": "Cc1ccc(NC(N)=O)cc1", "cytotoxicity": "-2.11%"},
      {"smiles": "COC(=O)c1c(C)cc(O)c(C)c1O", "cytotoxicity": "7.32%"},
      {"smiles": "CN1CCN(C(=O)C2CCCCC2)CC1", "cytotoxicity": "-8.63% [at 35.3 µM]"},
      {"smiles": "Cc1nnc(C(=O)NC(C)(C)c2nc(C(=O)NCc3ccc(F)cc3)c(O)c(=O)n2C)o1", "cytotoxicity": "-1.75% [at 35.3 µM]"},
      {"smiles": "COC(=O)C(c1ccccc1Cl)N1CCc2sccc2C1", "note": "(stereo unspecified)", "cytotoxicity": "9.8% [at 35.3 µM]"},
      {"smiles": "C=CC(=O)OCCOCCOCC", "cytotoxicity": "-0.374%"},
      {"smiles": "CN(C)c1ccncc1", "cytotoxicity": "5.51%"},
      {"smiles": "CCCOc1ccc(C(=O)OCCN(CC)CC)cc1N", "cytotoxicity": "-7.84% [at 35.3 µM]"},
      {"smiles": "COCCCOc1cc(C[C@@H](C[C@H](N)[C@@H](O)C[C@H](C(=O)NCC(C)(C)C(N)=O)C(C)C)C(C)C)ccc1OC", "cytotoxicity": "-1.71% [at 35.3 µM]"},
      {"smiles": "O=C1c2ccccc2C(=O)N1CO", "cytotoxicity": "1.11%"}
    ]},
    {"experiment": "A CellTox Green Cytotoxicity Assay to monitor cytotoxicity in HepG2 cells - 32 hour (AID 1224883); further: nearly all actives have a fitted effect of over 50% in size", "conditions": "CellTox Green fluorescence; series mostly up to 76.8 µM; cytotoxicity increase: at the top concentration", "summary_of_the_method": "as §1", "values": [
      {"smiles": "O=C(O)CCCCCCCCCC(=O)O", "cytotoxicity increase": "-13.5%"},
      {"smiles": "Cc1ccccc1C#N", "cytotoxicity increase": "-3.1%"},
      {"smiles": "CC(=O)SCC(CC(=O)c1ccc(C)cc1)C(=O)O", "note": "(stereo unspecified)", "cytotoxicity increase": "0.337% [at 35.3 µM]"},
      {"smiles": "NCC1CCC(C(=O)Oc2ccc(CCC(=O)O)cc2)CC1", "note": "(stereo unspecified)", "cytotoxicity increase": "-21.2% [at 35.3 µM]"},
      {"smiles": "CCN1CCN(C(=O)N[C@@H](C(=O)N[C@@H]2C(=O)N3[C@@H]2SC(C)(C)[C@H]3C(=O)O)c2ccccc2)C(=O)C1=O", "cytotoxicity increase": "-14.8% [at 35.3 µM]"},
      {"smiles": "COc1cc(S(N)(=O)=O)cc(C(=O)O)c1OC", "cytotoxicity increase": "-0.819% [at 35.3 µM]"},
      {"smiles": "C/C(=N\\O)c1ccc(OCC(=O)N2CCCCC2)cc1", "cytotoxicity increase": "0.906% [at 35.3 µM]"},
      {"smiles": "CC(C)(C)C(=O)CC(=O)C(C)(C)C", "cytotoxicity increase": "-18.8%"},
      {"smiles": "CC(=O)Oc1ccc(C(C)=O)cc1", "cytotoxicity increase": "5%"},
      {"smiles": "NC[C@H]1O[C@H](O[C@H]2[C@H](O)[C@@H](O[C@H]3O[C@H](CO)[C@@H](O)[C@H](N)[C@H]3O)[C@H](N)C[C@@H]2N)[C@H](N)[C@@H](O)[C@@H]1O", "cytotoxicity increase": "-2.59% [at 15.8 µM]"},
      {"smiles": "CCCc1ncc(C(=O)O)s1", "cytotoxicity increase": "4.85% [at 35.3 µM]"},
      {"smiles": "CCCCC(CC)CCC(CC(C)C)OS(=O)(=O)O", "note": "(stereo unspecified)", "cytotoxicity increase": "-4.64%"},
      {"smiles": "O=C[C@@H](O)[C@H](O)[C@H](O)CO", "cytotoxicity increase": "-12.1%"},
      {"smiles": "COC(C)(C)CC(C)=O", "cytotoxicity increase": "-3.19%"},
      {"smiles": "CC(C)(O)CCCC1=CCC(C=O)CC1", "note": "(stereo unspecified)", "cytotoxicity increase": "-5.09%"},
      {"smiles": "O=S(=O)(O)c1ccc(Cl)cc1", "cytotoxicity increase": "-6.44%"},
      {"smiles": "CC(C)(C)OC=O", "cytotoxicity increase": "-1.84%"},
      {"smiles": "BrCCOc1ccccc1", "cytotoxicity increase": "-1.68%"},
      {"smiles": "CN(C)CCc1c[nH]c2ccc(C[C@H]3COC(=O)N3)cc12", "cytotoxicity increase": "-0.848% [at 35.3 µM]"},
      {"smiles": "CCCCCCCCCCCCCCCC(=O)OC", "cytotoxicity increase": "-21.5% [at 15.8 µM]"},
      {"smiles": "CC(C)CC(O)Cc1ccccc1", "note": "(stereo unspecified)", "cytotoxicity increase": "2.6%"},
      {"smiles": "CCCCCCC(O)CO", "note": "(stereo unspecified)", "cytotoxicity increase": "-0.131%"},
      {"smiles": "CN1C(CCl)Nc2cc(Cl)c(S(N)(=O)=O)cc2S1(=O)=O", "note": "(stereo unspecified)", "cytotoxicity increase": "-2.69% [at 35.3 µM]"},
      {"smiles": "CCCCNCC", "cytotoxicity increase": "1.96%"},
      {"smiles": "CO/N=C(\\C(=O)O)c1csc(NC(=O)CCl)n1", "cytotoxicity increase": "-7.18% [at 35.3 µM]"},
      {"smiles": "O=C(CCBr)N1CCN(C(=O)CCBr)CC1", "cytotoxicity increase": "0.518% [at 35.3 µM]"},
      {"smiles": "C[C@H]1COc2c(C3(N)CC3)c(F)cc3c(=O)c(C(=O)O)cn1c23", "cytotoxicity increase": "-8.18% [at 35.3 µM]"},
      {"smiles": "O=C(O)Cc1c(Cl)ccc(Cl)c1Cl", "cytotoxicity increase": "-0.358%"},
      {"smiles": "Cc1ccc(NC(N)=O)cc1", "cytotoxicity increase": "-1.25%"},
      {"smiles": "COC(=O)c1c(C)cc(O)c(C)c1O", "cytotoxicity increase": "18.3%"},
      {"smiles": "CN1CCN(C(=O)C2CCCCC2)CC1", "cytotoxicity increase": "-16.6% [at 35.3 µM]"},
      {"smiles": "Cc1nnc(C(=O)NC(C)(C)c2nc(C(=O)NCc3ccc(F)cc3)c(O)c(=O)n2C)o1", "cytotoxicity increase": "11% [at 35.3 µM]"},
      {"smiles": "COC(=O)C(c1ccccc1Cl)N1CCc2sccc2C1", "note": "(stereo unspecified)", "cytotoxicity increase": "1.55% [at 35.3 µM]"},
      {"smiles": "C=CC(=O)OCCOCCOCC", "cytotoxicity increase": "1.18%"},
      {"smiles": "CN(C)c1ccncc1", "cytotoxicity increase": "-0.666%"},
      {"smiles": "CCCOc1ccc(C(=O)OCCN(CC)CC)cc1N", "cytotoxicity increase": "-10.3% [at 35.3 µM]"},
      {"smiles": "COCCCOc1cc(C[C@@H](C[C@H](N)[C@@H](O)C[C@H](C(=O)NCC(C)(C)C(N)=O)C(C)C)C(C)C)ccc1OC", "cytotoxicity increase": "3.52% [at 35.3 µM]"},
      {"smiles": "O=C1c2ccccc2C(=O)N1CO", "cytotoxicity increase": "0.0525%"}
    ]}
  ]
}
